Inconclusive results are not listed. Activity calls are given as the source filed them. Unless noted, calls follow the shape of the full dose curve.
How the values were obtained:
[1] = Nuclear factor erythroid 2-related factor 2/antioxidant responsive element (Nrf2/ARE) small molecule agonists: qHTS cell viability counter screen in human keratinocytes (AID 1919968; active = well fitted curve in the direction sought with a large enough effect in the repeat runs; an effect the other way counts as inactive or inconclusive; also: nearly all actives have a fitted effect of over 55% in size)
Method in brief: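 CellTiter-Fluor fluorescence, read 1 h after reagent, gave viability in the same wells as the ARE-luciferase assay. KeratinoSens cells (1,500/well) had 23 h compound exposure at 37 C/5% CO2 following 5 h plating.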

[2] = Nuclear factor erythroid 2-related factor 2/antioxidant responsive element (Nrf2/ARE) small molecule agonists: luciferase reporter gene qHTS assay in human keratinocytes (AID 1919969); also: nearly all actives have a fitted effect of over 35% in size
[3] = target: Gonadotropin-releasing hormone receptor (Homo sapiens) (UniProt P30968); test: Human gonadotropin-releasing hormone receptor (GnRHR) small molecule agonists, calcium flux assay in GnRHR-HEK293 cells (AID 1920063); also: nearly all actives have a fitted effect of over 35% in size
Sequence of Gonadotropin-releasing hormone receptor (Homo sapiens) (P30968 whole entry, looked up): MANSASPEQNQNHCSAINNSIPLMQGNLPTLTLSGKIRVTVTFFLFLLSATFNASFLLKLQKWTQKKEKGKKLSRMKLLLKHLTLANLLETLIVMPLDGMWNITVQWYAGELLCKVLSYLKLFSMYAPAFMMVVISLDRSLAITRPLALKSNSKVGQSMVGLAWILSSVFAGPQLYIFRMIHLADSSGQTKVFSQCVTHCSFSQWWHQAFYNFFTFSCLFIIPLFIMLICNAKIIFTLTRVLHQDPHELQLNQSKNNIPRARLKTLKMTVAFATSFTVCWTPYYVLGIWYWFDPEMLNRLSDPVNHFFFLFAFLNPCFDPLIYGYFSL
Method in brief: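 Agonist mode: compounds at 15 concentrations, in triplicate, went onto calcium dye-loaded GnRHR-HEK293 cells. Intracellular calcium was then followed as 480/540 nm fluorescence at 1 s intervals over 3 min.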

[4] = target: KiSS-1 receptor (Homo sapiens) (UniProt Q969F8); test: Human kisspeptin (KISS1R) small molecule agonists, calcium flux assay in KISS1R-HEK293 cells (AID 1920064; active = well fitted curve in the direction sought with a large enough effect in the repeat runs; an effect the other way counts as inactive or inconclusive)
Sequence of KiSS-1 receptor (Homo sapiens) (Q969F8 whole entry, looked up): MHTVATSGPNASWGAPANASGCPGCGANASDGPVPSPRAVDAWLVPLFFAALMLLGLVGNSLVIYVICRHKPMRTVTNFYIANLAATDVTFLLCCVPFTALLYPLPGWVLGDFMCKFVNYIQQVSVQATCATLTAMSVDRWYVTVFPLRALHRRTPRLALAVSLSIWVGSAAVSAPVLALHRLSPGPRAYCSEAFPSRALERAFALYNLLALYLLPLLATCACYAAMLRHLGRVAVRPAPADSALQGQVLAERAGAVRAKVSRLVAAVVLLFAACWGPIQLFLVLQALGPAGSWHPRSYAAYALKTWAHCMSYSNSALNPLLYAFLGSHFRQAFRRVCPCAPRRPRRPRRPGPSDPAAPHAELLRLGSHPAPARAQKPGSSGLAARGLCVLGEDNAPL
Method in brief: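 Agonist mode: intracellular calcium rise tracked at 1 s intervals over 3 min (480/540 nm) immediately after compound addition to dye-loaded KISS1R-HEK293 stable cells. Each compound tested at 15 concentrations in triplicate.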

[5] = G protein-coupled receptor (GPCR) small molecule agonists, calcium flux assay: HEK293 wild type cell line counter screen (AID 1920065)
Method in brief: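 Calcium flux counter screen: compound added in agonist mode at 15 concentrations in triplicate to dye-loaded parental HEK293 cells. Fluorescence (480/540) read kinetically for 3 min; ATP served as positive control.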

[6] = p53 small molecule agonists, cell-based qHTS assay with rat liver microsomes (AID 1963578)
Method in brief: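 Quantitative HTS of the Tox21 10K library: p53RE-bla cells, rat liver microsomes plus NADPH at 0.5 mg/mL final each, 16 h at 37 C, beta-lactamase fluorescence detection.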

[7] = p53 small molecule agonists, cell-based qHTS assay with human liver microsomes: qHTS cell viability counter screen (AID 1963579); also: nearly all actives have a fitted effect of over 45% in size
Method in brief: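 Viability of p53RE-bla cells is measured as CellTiter-Glo luminescence following a 16 h, 37 C incubation with compound, liver microsomes from human donors and NADPH.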

[8] = p53 small molecule agonists, cell-based qHTS assay with rat liver microsomes: qHTS cell viability counter screen (AID 1963580); also: nearly all actives have a fitted effect of over 45% in size
Method in brief: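 Cytotoxicity counter screen: intracellular ATP measured by CellTiter-Glo luminescence in the same wells as the beta-lactamase reporter read, on HCT-116 p53RE-bla cells exposed 16 h at 37 C to compounds with rat liver microsomes and NADPH, each 0.5 mg/mL final.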

[9] = p53 small molecule agonists, cell-based qHTS assay: qHTS cell viability counter screen (AID 1963581); also: nearly all actives have a fitted effect of over 45% in size
Method in brief: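 Counter screen read by CellTiter-Glo luminescence (ATP content, 30 min at room temperature), run in the same wells as the beta-lactamase reporter read. HCT-116 p53RE-bla cells saw compounds for 16 h at 37 C.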

[10] = p53 small molecule agonists, cell-based qHTS assay (AID 1963582; active = well fitted activation curve with a large enough effect in the signal ratio in the repeat runs, not every such curve was filed as active; the % refers to the signal ratio)
Method in brief: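 Read-out is beta-lactamase FRET fluorescence after 2 h at room temperature with LiveBLAzer B/G substrate. p53 response element-bla cells were treated 16 h at 37 C with compounds in DMSO, added 5 h after seeding.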

[11] = target: Beta-2 adrenergic receptor (Homo sapiens) (UniProt P07550); test: Adrenergic beta2 receptor (ADRB2) small molecule antagonists, cell-based qHTS assay (AID 1963592); also: series mostly up to about 92 µM; nearly all actives have a fitted effect of over 50% in size
Sequence of Beta-2 adrenergic receptor (Homo sapiens) (P07550 whole entry, looked up): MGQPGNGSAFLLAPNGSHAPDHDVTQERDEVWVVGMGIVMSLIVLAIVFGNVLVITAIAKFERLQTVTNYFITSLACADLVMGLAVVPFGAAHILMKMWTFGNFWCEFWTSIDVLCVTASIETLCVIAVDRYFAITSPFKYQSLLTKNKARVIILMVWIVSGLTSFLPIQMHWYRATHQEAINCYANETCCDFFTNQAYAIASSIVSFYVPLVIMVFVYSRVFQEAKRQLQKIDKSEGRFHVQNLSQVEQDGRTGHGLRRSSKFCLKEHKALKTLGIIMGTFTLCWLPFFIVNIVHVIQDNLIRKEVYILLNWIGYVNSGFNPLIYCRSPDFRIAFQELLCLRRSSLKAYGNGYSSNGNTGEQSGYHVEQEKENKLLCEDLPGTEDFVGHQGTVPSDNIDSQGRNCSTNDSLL
Method in brief: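 Assay format: CHO-ADRB2 cells, 18-20hr seeding at 37C/5% CO2, then compound plus 1nM isoproterenol agonist mix for 0.5hr RT. Homogeneous time-resolved fluorescence cAMP detection after 1hr, expressed as 665/615 nm ratio.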

[12] = target: D(2) dopamine receptor (Homo sapiens) (UniProt P14416); test: Dopamine D2 receptor (DRD2) small molecule agonists, cell-based qHTS assay (AID 1963594); also: nearly all actives have a fitted effect of over 35% in size
Sequence of D(2) dopamine receptor (Homo sapiens) (P14416 whole entry, looked up): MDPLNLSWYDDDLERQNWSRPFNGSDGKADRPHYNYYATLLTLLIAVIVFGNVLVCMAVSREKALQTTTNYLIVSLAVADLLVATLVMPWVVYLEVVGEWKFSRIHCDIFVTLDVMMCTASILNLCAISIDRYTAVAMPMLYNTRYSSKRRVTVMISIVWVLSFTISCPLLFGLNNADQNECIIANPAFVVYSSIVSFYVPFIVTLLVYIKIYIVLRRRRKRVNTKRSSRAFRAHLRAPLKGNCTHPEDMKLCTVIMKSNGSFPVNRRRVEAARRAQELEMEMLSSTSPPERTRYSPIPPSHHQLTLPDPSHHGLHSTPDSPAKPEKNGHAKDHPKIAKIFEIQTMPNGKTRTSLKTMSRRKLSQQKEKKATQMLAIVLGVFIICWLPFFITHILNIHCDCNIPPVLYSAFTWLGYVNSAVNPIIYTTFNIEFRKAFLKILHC
Method in brief: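 HEK293 cells stably expressing human DRD2, pre-treated with PDE inhibitor Ro20-1724 (0.1 mM final) and compound 10 min at room temperature, then stimulated with NKH477 (200nM […]) for 30 min. cAMP read by HTRF (665/620 nm).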

[13] = cAMP Responsive Elements (CRE) small molecule agonists, cell-based qHTS assay (AID 1963590)
Method in brief: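 Agonist mode: compound added to CRE-bla HEK 293T cells (2,000/well, 18 h after plating) for 3 h at 37 C/5% CO2. Reporter activity detected via FRET beta-lactamase substrate, 2 h room-temperature loading.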

[14] = cAMP Responsive Elements (CRE) small molecule antagonists, cell-based qHTS assay (AID 1963591; active = well fitted inhibition curve with a large enough effect in the signal ratio in the repeat runs, not every such curve was filed as active; the % refers to the signal ratio)
Method in brief: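 Antagonist mode: compounds are added alongside the adenylyl cyclase activator NKH477 (0.25 uM final) to CRE-bla HEK293T cells for 3 h. LiveBLAzer FRET substrate, 2 h at room temperature, reports bla expression.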

[15] = target: D(2) dopamine receptor (Homo sapiens) (UniProt P14416); test: Dopamine D2 receptor (DRD2) small molecule antagonists, cell-based qHTS assay (AID 1963595; active = well fitted inhibition curve with a large enough effect in the signal ratio in the repeat runs, with a control signal flat; the % refers to the signal ratio)
Method in brief: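 In this cell-based antagonist screen, compounds act for 10 min at room temperature before a 30 min challenge with 12 nM quinpirole and 200 nM NKH477. cAMP is quantified by HTRF competition in DRD2-HEK293 cells containing 0.1 mM Ro20-1724.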

[16] = target: 5-hydroxytryptamine receptor 2A (Homo sapiens) (UniProt P28223); test: 5-hydroxytryptamine receptor 2A (HTR2A) small molecule agonists, cell-based qHTS assay (AID 1963587); also: nearly all actives have a fitted effect of over 30% in size
Sequence of 5-hydroxytryptamine receptor 2A (Homo sapiens) (P28223 whole entry, looked up): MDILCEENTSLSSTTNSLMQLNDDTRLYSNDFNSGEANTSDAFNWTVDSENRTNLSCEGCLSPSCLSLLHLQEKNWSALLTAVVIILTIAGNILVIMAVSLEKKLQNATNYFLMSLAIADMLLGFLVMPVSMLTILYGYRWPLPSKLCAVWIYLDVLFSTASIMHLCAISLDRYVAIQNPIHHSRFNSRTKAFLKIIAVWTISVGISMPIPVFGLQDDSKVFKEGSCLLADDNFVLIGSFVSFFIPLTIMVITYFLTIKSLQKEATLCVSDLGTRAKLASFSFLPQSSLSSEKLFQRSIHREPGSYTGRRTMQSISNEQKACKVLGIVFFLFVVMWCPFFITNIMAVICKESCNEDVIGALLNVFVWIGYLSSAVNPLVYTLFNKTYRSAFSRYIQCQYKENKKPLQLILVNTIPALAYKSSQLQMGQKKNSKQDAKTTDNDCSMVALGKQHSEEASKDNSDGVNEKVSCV
Method in brief: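 CHO cells stably expressing human HTR2A, plated 18 h, loaded with calcium dye 1 h at 37 C. Agonist mode: compounds added and intracellular calcium fluorescence recorded kinetically for 2 min at 1 sec intervals.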

[17] = target: Muscarinic acetylcholine receptor M1 (Homo sapiens) (UniProt P11229); test: Cholinergic receptor muscarinic 1 (CHRM1) small molecule antagonists, cell-based qHTS assay (AID 1963588); also: nearly all actives have a fitted effect of over 40% in size
Sequence of Muscarinic acetylcholine receptor M1 (Homo sapiens) (P11229 whole entry, looked up): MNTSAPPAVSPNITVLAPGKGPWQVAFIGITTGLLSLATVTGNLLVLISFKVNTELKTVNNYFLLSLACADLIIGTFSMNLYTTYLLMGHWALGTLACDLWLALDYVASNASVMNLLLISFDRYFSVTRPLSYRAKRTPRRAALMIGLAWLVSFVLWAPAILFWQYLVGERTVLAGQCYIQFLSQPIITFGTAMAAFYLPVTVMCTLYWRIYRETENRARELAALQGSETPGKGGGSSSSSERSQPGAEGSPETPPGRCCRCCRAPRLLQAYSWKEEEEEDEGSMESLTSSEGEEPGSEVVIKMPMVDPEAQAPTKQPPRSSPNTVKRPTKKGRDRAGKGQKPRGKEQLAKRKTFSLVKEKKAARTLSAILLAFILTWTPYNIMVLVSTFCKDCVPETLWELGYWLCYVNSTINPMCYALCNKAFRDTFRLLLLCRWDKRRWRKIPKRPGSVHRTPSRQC
Method in brief: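 Compounds were tested at 15 concentrations in three independent runs. Dye-loaded CHRM1-CHO cells were exposed 5 min at room temperature before stimulation by acetylcholine added at 50nM. Intracellular calcium was read kinetically on FDSS for 3 min.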

[18] = target: Muscarinic acetylcholine receptor M1 (Homo sapiens) (UniProt P11229); test: Cholinergic receptor muscarinic 1 (CHRM1) small molecule agonists, cell-based qHTS assay (AID 1963589); also: nearly all actives have a fitted effect of over 35% in size
Method in brief: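 Agonist-mode calcium-flux screen: compounds at 15 concentrations, three independent runs, were pin-transferred onto dye-loaded human CHRM1-CHO cells. Fluorescence was then recorded kinetically every second over minutes.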

[19] = target: 5-hydroxytryptamine receptor 2A (Homo sapiens) (UniProt P28223); test: 5-hydroxytryptamine receptor 2A (HTR2A) small molecule antagonists, cell-based qHTS assay (AID 1963586); also: nearly all actives have a fitted effect of over 45% in size
Method in brief: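 CHO cells stably expressing human HTR2A were plated for 18 h at 37 C, then loaded with calcium dye for 1 h. Compounds were preincubated 5 min at room temperature before DOI (4 nM solution) was added. Kinetic fluorescence was read for 3 min.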

[20] = target: Beta-2 adrenergic receptor (Homo sapiens) (UniProt P07550); test: Adrenergic beta2 receptor (ADRB2) small molecule agonists, cell-based qHTS assay (AID 1963593);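 also: CHO cells stably overexpressing human ADRB2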
Method in brief: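 CHO cells stably over-expressing ADRB2 were plated overnight at 37C, then dosed with compounds plus a stimulation mix containing 100uM IBMX and 25uM Ro-20-1724 for 0.5hr at room temperature. cAMP was measured by HTRF competition, 1hr.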

Measured: Potency

COCCOC(=O)C1=C(C)NC(C)=C(C(=O)OC(C)C)C1c1cccc([N+](=O)[O-])c1 (centres undefined)
not listed: [13] | [14] | [15] | [16] | [17] | [18] | [19] | [20]
inactive: all other assays above

O=C(O)CCNC(=O)c1ccc(N=Nc2ccc(O)c(C(=O)O)c2)cc1
not listed: [16] | [17] | [18] | [19] | [20]
inactive: all other assays above

O=C(Nc1ccc([N+](=O)[O-])cc1)Nc1ccc([N+](=O)[O-])cc1
not listed: [19] | [20]
inactive: all other assays above

C=CC(=O)OCC1CCCO1 (centres undefined)
not listed: [11] | [20]
inactive: all other assays above

CC/C=C\CCOC(=O)c1ccccc1
not listed: [14] | [20]
inactive: all other assays above

COc1ccc(C(=O)Nc2ccccc2)cc1[N+](=O)[O-]
not listed: [13] | [14] | [17] | [19] | [20]
inactive: all other assays above

O=c1[nH]cnc2nc[nH]c12
not listed: [20]
inactive: all other assays above

CC(N)C(=O)OC(C)(C)Cc1ccc(Cl)cc1 (centres undefined)
not listed: [12] | [16] | [18] | [20]
inactive: all other assays above

CNC(=O)CN(CCN(CCN(CC(=O)[O-])CC(=O)NC)CC(=O)[O-])CC(=O)[O-].O.[Gd+3]
not listed: [12] | [17] | [19] | [20]
inactive: all other assays above

Cn1c(N)c(N=O)c(=O)n(C)c1=O
not listed: [13] | [20]
inactive: all other assays above

C1=C\CC/C=C\CC/1
not listed: [13] | [19]
inactive: all other assays above

CC(=O)O[C@H]1C[C@@H]2CC[C@@H]3[C@H](CC[C@@]4(C)[C@H]3C[C@H]([N+]3(C)CCCCC3)[C@@H]4OC(C)=O)[C@@]2(C)C[C@@H]1N1CCCCC1
not listed: [12] | [14] | [15] | [16] | [17] | [18] | [19] | [20]
inactive: all other assays above

CC(C)CCCC(C)NCCC(C)C (centres undefined)
not listed: [20]
inactive: all other assays above

OCCCCC(O)CO (centres undefined)
not listed: [14] | [18]
inactive: all other assays above

CC(=O)OCC(=O)[C@@]1(O)CC[C@H]2[C@@H]3CCC4=CC(=O)C=C[C@]4(C)[C@@]3(F)[C@@H](O)C[C@@]21C
not listed: [13] | [16] | [20]
inactive: all other assays above
